Source: the supplement of paper PMC11732987, “Enantioselective OTUD7B fragment discovery through chemoproteomics screening and high-throughput optimisation” (Communications Chemistry, 2025)

How the values were obtained:
Experiment in all cases: log2 ratio of Biotin-Ahx-Ub-VS probe labelling (compound/DMSO); higher = less target engagement, active = hit call of the paper (q ≤ 0.05, log2 ratio ≤ -1)
Conditions in all cases: treatment time: 3 h
[1] = compound: CCC1N(CCc2sccc12)C(=O)CCl
Procedure, shortened: (§1)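 HEK293T lysate (495 µg per sample, in Tris/CHAPS/IGEPAL buffer with protease inhibitors) was exposed in triplicate to compound at 50 or 200 µM, or to DMSO, for 3 h, then to Biotin-Ahx-Ub-VS (0.5 µM final) for 1 h. The labelled DUBs were enriched on NeutrAvidin, digested with LysC and trypsin, and analysed by diaPASEF LC-MS/MS. Average base-two log ratios of compound over DMSO came from median-normalised label-free quantities by unpaired t-test. Only proteins with at least 2 unique peptides were used.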

[2] = compound: CN1c2ccccc2C(CS1(=O)=O)NC(=O)CCl
Procedure, shortened: as §1

[3] = compound: Cl.ClCC(=O)N1CCc2ncncc2C1
Procedure, shortened: as §1

[4] = compound: Cl.Cn1ncc2C(CCCc12)NC(=O)CCl
Procedure, shortened: as §1

[5] = compound: ClCC(=O)NC1CCOc2ccccc12
Procedure, shortened: as §1

[6] = compound: ClCC(=O)NC1CCCc2ccccc12
Procedure, shortened: (§2)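 In triplicate, 495 µg portions of HEK293T lysate in Tris/CHAPS/IGEPAL buffer with protease inhibitors received compound across a concentration series or vehicle for 3 h, followed by 1 h with 0.5 µM final Biotin-Ahx-Ub-VS. After NeutrAvidin enrichment and LysC/trypsin digestion, the labelled deubiquitinases were measured by diaPASEF LC-MS/MS and quantified label-free in Spectronaut with global-median normalisation. Each value is an average compound-to-vehicle ratio from an unpaired t-test, expressed as log2 and restricted to proteins having two or more unique peptides.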

[7] = compound: ClCC(=O)N[C@@H]1CCCc2ccccc12
Procedure, shortened: as §2

[8] = compound: ClCC(=O)N[C@H]1CCCc2ccccc12
Procedure, shortened: as §2

[9] = compound: CCC1N(CCc2cc(OC)c(Cl)cc12)C(=O)CCl
Procedure, shortened: as §1

[10] = compound: CCCC1N(CCc2cc(OC)c(OC)cc12)C(=O)CCl
Procedure, shortened: as §1

Measured: log2 ratio of Biotin-Ahx-Ub-VS probe labelling

EIF3H (UniProt O15372)
Sequence of UniProt O15372 (O15372 whole entry): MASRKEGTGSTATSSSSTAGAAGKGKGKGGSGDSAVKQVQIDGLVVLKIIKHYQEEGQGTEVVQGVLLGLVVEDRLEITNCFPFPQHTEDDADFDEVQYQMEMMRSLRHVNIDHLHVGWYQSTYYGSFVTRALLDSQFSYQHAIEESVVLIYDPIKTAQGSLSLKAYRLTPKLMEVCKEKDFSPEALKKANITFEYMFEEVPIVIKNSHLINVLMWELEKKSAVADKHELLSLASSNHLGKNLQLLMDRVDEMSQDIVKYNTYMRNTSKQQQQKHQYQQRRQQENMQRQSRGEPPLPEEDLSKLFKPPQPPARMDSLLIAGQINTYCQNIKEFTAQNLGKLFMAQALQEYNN
inactive: [1]; compound concentration: 50uM 4e-05 | [1]; compound concentration: 200uM -0.0195 | [2]; compound concentration: 50uM 0.0525 | [2]; compound concentration: 200uM 0.0675 | [3]; compound concentration: 50uM -0.0138 | [3]; compound concentration: 200uM -0.124 | [4]; compound concentration: 50uM -0.0892 | [4]; compound concentration: 200uM -0.0788 | [5]; compound concentration: 50uM 0.0209 | [5]; compound concentration: 200uM -0.0491 | [6]; compound concentration: 0.78uM -0.172 | [6]; compound concentration: 1.56uM 0.005 | [6]; compound concentration: 3.13uM 0.0821 | [6]; compound concentration: 6.25uM -0.12 | [6]; compound concentration: 12.5uM -0.146 | [6]; compound concentration: 25uM -0.153 | [6]; compound concentration: 50uM 0.125 | [6]; compound concentration: 100uM 0.0329 | [6]; compound concentration: 200uM -0.275 | [7]; compound concentration: 0.78uM -0.105 | [7]; compound concentration: 1.56uM 0.0364 | [7]; compound concentration: 3.13uM -0.02 | [7]; compound concentration: 6.25uM 0.0572 | [7]; compound concentration: 12.5uM 0.182 | [7]; compound concentration: 25uM -0.109 | [7]; compound concentration: 50uM 0.0801 | [7]; compound concentration: 100uM 0.0419 | [7]; compound concentration: 200uM 0.454 | [8]; compound concentration: 0.78uM 0.0712 | [8]; compound concentration: 1.56uM -0.0618 | [8]; compound concentration: 3.13uM -0.213 | [8]; compound concentration: 6.25uM 0.288 | [8]; compound concentration: 12.5uM 0.201 | [8]; compound concentration: 25uM 0.184 | [8]; compound concentration: 50uM 0.306 | [8]; compound concentration: 100uM -0.0743 | [8]; compound concentration: 200uM 0.179 | [9]; compound concentration: 50uM -0.165 | [9]; compound concentration: 200uM -0.139 | [10]; compound concentration: 50uM 0.00258 | [10]; compound concentration: 200uM 0.0942

USP19 (UniProt O94966)
Sequence of UniProt O94966 (O94966 whole entry): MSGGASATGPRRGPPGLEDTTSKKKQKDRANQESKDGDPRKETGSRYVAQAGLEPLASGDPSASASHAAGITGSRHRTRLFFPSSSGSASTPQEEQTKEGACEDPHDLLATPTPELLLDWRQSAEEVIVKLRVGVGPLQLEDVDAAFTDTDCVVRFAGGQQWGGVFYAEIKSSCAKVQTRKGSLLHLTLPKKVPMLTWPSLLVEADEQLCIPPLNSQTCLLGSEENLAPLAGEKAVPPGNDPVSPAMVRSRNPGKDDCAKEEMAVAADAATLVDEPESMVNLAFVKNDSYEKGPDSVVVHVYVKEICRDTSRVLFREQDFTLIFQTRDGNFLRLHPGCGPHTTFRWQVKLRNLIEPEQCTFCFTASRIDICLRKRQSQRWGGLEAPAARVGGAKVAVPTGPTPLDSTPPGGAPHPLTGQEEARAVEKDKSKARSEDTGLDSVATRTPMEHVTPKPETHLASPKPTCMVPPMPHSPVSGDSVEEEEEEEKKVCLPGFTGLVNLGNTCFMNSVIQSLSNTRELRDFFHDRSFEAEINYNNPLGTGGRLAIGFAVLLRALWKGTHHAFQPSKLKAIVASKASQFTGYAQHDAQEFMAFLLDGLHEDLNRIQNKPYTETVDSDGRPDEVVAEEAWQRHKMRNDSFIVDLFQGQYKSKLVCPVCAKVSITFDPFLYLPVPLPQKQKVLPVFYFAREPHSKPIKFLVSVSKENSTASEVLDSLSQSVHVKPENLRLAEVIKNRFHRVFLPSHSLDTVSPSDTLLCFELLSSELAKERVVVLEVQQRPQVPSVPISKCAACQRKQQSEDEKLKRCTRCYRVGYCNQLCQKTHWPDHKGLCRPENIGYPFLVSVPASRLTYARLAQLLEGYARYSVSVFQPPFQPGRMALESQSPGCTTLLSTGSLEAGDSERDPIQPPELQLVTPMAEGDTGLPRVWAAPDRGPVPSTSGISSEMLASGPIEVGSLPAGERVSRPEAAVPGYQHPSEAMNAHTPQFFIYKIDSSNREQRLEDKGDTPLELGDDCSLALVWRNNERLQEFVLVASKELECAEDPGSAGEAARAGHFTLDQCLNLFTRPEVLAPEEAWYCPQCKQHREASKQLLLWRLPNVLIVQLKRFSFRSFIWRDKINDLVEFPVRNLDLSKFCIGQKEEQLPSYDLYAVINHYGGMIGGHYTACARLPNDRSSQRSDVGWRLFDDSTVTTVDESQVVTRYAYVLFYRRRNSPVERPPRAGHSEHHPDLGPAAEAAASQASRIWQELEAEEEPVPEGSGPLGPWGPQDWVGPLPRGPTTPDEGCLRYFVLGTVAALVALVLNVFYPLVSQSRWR
active: [3]; compound concentration: 200uM -1.13 | [9]; compound concentration: 200uM -2.38 | [10]; compound concentration: 50uM -1.67 | [10]; compound concentration: 200uM -3.32
inactive: [1]; compound concentration: 50uM -0.285 | [1]; compound concentration: 200uM -0.845 | [2]; compound concentration: 50uM -0.191 | [2]; compound concentration: 200uM -0.286 | [3]; compound concentration: 50uM -0.264 | [4]; compound concentration: 50uM 0.00316 | [4]; compound concentration: 200uM -0.0581 | [5]; compound concentration: 50uM -0.218 | [5]; compound concentration: 200uM -0.211 | [6]; compound concentration: 0.78uM 0.0115 | [6]; compound concentration: 1.56uM 0.0325 | [6]; compound concentration: 3.13uM -0.14 | [6]; compound concentration: 6.25uM -0.00117 | [6]; compound concentration: 12.5uM -0.0872 | [6]; compound concentration: 25uM -0.173 | [6]; compound concentration: 50uM -0.131 | [6]; compound concentration: 100uM -0.081 | [6]; compound concentration: 200uM -0.216 | [7]; compound concentration: 0.78uM -0.105 | [7]; compound concentration: 1.56uM -0.0178 | [7]; compound concentration: 3.13uM -0.00588 | [7]; compound concentration: 6.25uM 0.0401 | [7]; compound concentration: 12.5uM -0.0591 | [7]; compound concentration: 25uM -0.121 | [7]; compound concentration: 50uM -0.26 | [7]; compound concentration: 100uM -0.182 | [7]; compound concentration: 200uM -0.339 | [8]; compound concentration: 0.78uM -0.0486 | [8]; compound concentration: 1.56uM -0.0156 | [8]; compound concentration: 3.13uM 0.00736 | [8]; compound concentration: 6.25uM 0.0504 | [8]; compound concentration: 12.5uM -0.0195 | [8]; compound concentration: 25uM -0.0989 | [8]; compound concentration: 50uM -0.0366 | [8]; compound concentration: 100uM -0.126 | [8]; compound concentration: 200uM -0.311 | [9]; compound concentration: 50uM -0.648

VCPIP1 (UniProt Q96JH7)
Sequence of UniProt Q96JH7 (Q96JH7 whole entry): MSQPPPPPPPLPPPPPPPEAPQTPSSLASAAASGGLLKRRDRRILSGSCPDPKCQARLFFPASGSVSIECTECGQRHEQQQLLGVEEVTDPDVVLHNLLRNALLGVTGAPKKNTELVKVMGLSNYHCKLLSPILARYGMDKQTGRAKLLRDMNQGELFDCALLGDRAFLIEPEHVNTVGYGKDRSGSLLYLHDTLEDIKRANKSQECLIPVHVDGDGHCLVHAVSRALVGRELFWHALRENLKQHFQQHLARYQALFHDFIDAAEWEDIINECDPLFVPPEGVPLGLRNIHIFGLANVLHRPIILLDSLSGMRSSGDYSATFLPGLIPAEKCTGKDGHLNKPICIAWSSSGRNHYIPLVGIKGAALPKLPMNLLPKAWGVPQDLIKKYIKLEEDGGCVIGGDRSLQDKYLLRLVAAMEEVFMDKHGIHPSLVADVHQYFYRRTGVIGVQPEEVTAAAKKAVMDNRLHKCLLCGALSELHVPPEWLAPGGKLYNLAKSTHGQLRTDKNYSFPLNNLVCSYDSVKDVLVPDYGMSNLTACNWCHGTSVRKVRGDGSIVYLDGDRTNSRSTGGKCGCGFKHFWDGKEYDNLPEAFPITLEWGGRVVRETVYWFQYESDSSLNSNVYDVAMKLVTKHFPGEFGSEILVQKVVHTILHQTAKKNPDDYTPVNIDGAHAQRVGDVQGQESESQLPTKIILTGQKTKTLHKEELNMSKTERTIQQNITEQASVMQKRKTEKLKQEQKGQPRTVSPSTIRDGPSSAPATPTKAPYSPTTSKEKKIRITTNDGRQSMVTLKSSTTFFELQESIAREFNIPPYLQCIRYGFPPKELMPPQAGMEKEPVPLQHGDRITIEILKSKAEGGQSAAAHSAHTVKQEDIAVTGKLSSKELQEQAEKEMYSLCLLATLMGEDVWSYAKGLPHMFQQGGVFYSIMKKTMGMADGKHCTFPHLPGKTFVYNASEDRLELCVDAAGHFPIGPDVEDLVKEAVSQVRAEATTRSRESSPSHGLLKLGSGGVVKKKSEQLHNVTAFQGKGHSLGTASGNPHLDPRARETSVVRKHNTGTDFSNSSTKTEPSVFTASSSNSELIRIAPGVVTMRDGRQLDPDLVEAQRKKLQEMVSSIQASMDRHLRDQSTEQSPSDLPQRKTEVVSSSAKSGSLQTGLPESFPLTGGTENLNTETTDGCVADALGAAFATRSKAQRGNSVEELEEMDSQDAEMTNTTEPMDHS
active: [2]; compound concentration: 200uM -1.25 | [6]; compound concentration: 200uM -1.18 | [7]; compound concentration: 200uM -1.11
inactive: [1]; compound concentration: 50uM -0.0812 | [1]; compound concentration: 200uM -0.216 | [2]; compound concentration: 50uM -0.772 | [3]; compound concentration: 50uM -0.0798 | [3]; compound concentration: 200uM -0.257 | [4]; compound concentration: 50uM -0.273 | [4]; compound concentration: 200uM -0.459 | [5]; compound concentration: 50uM -0.59 | [5]; compound concentration: 200uM -0.809 | [6]; compound concentration: 0.78uM -0.0601 | [6]; compound concentration: 1.56uM -0.043 | [6]; compound concentration: 3.13uM -0.312 | [6]; compound concentration: 6.25uM -0.126 | [6]; compound concentration: 12.5uM -0.217 | [6]; compound concentration: 25uM -0.282 | [6]; compound concentration: 50uM -0.514 | [6]; compound concentration: 100uM -0.706 | [7]; compound concentration: 0.78uM -0.284 | [7]; compound concentration: 1.56uM -0.221 | [7]; compound concentration: 3.13uM -0.211 | [7]; compound concentration: 6.25uM -0.266 | [7]; compound concentration: 12.5uM -0.486 | [7]; compound concentration: 25uM -0.463 | [7]; compound concentration: 50uM -0.588 | [7]; compound concentration: 100uM -0.763 | [8]; compound concentration: 0.78uM -0.0679 | [8]; compound concentration: 1.56uM -0.261 | [8]; compound concentration: 3.13uM -0.266 | [8]; compound concentration: 6.25uM -0.105 | [8]; compound concentration: 12.5uM -0.162 | [8]; compound concentration: 25uM -0.176 | [8]; compound concentration: 50uM -0.258 | [8]; compound concentration: 100uM -0.566 | [8]; compound concentration: 200uM -0.808 | [9]; compound concentration: 50uM -0.123 | [9]; compound concentration: 200uM -0.724 | [10]; compound concentration: 50uM -0.514 | [10]; compound concentration: 200uM -0.602

UniProt Q8TE49
Sequence of UniProt Q8TE49 (Q8TE49 whole entry): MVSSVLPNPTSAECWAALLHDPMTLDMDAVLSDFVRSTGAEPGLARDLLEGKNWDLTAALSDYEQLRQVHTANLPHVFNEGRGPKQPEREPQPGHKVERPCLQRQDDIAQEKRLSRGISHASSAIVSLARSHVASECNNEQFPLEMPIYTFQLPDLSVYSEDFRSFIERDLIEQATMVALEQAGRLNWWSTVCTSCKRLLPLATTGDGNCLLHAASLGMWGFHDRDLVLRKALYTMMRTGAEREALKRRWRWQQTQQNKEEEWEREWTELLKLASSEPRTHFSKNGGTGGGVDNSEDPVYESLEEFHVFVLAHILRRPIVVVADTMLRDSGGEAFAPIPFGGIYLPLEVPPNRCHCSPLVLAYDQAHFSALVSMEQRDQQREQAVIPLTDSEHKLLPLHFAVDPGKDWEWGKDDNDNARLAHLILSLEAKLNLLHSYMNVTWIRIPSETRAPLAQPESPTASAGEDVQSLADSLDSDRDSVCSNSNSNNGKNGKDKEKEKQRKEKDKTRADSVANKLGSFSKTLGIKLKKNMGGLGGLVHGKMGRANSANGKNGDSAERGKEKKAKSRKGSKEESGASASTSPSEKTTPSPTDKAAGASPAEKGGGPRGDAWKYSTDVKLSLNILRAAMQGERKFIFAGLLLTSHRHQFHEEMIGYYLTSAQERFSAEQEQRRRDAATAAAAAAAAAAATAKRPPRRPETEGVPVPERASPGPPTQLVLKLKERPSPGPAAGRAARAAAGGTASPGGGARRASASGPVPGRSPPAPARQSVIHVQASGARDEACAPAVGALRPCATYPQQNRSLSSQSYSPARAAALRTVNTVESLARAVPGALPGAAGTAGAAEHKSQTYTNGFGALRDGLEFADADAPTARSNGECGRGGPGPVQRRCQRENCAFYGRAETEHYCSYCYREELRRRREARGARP
active: [2]; compound concentration: 50uM -1.25 | [2]; compound concentration: 200uM -2.71 | [3]; compound concentration: 200uM -1.55 | [4]; compound concentration: 50uM -2.22 | [4]; compound concentration: 200uM -2.78 | [5]; compound concentration: 200uM -1.23 | [6]; compound concentration: 0.78uM -1.71 | [6]; compound concentration: 1.56uM -1.79 | [6]; compound concentration: 3.13uM -1.77 | [6]; compound concentration: 6.25uM -1.34 | [6]; compound concentration: 12.5uM -1.27 | [6]; compound concentration: 25uM -2.03 | [6]; compound concentration: 50uM -2.39 | [6]; compound concentration: 100uM -2.75 | [6]; compound concentration: 200uM -3.99 | [7]; compound concentration: 6.25uM -1.72 | [7]; compound concentration: 50uM -1.33 | [7]; compound concentration: 200uM -1.69 | [8]; compound concentration: 1.56uM -1.6
inactive: [1]; compound concentration: 50uM -0.281 | [1]; compound concentration: 200uM -0.466 | [3]; compound concentration: 50uM -0.364 | [5]; compound concentration: 50uM -0.839 | [7]; compound concentration: 0.78uM -0.577 | [7]; compound concentration: 1.56uM -0.173 | [7]; compound concentration: 3.13uM -0.995 | [7]; compound concentration: 12.5uM -0.347 | [7]; compound concentration: 25uM -0.135 | [7]; compound concentration: 100uM -0.0704 | [8]; compound concentration: 0.78uM -1.04
